The text below walks through data of PubChem BioAssay AID493185 (National Center for Advancing Translational Sciences (NCATS), 2011).

Structures are written as SMILES. Active and inactive are the calls of the source. Calls come from the whole dose curve; as a rule, active = well fitted activation curve with a large enough effect; inconclusive = small, poorly fitted or top-dose-only effect; inactive = no such curve, though single readings can be large or run the other way.

This assay is described as follows: Counterscreen for Identifying a Potential Treatment of Ataxia-Telangiectasia: Hit Validation. Note: 0% is about no effect. As to conditions: cell-free AlphaLISA/AlphaScreen artifact counterscreen, PBS only, no cells; series mostly up to 76.9 µM; activation: at the top concentration. The essentials: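 Cell-free AlphaLISA counterscreen: compounds (up to 76.7 uM final) in PBS with detection mix of anti-pKAP1 and anti-KAP1 antibodies on donor/acceptor beads plus lysis buffer, incubated 6 hr at 25C before AlphaScreen read.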
On the technique in general: A counterscreen serves to expose hits that act by an unwanted route or on another target.
On to `CCc1nnc2n1N=C(c1cccc([N+](=O)[O-])c1)CS2`, for which the “activation” value was -16.9% (inactive).
Regarding `COC(=O)Cn1ccc2cc(S(=O)(=O)N3CCCCC3)ccc21`, the “activation” value is -16.9% (inactive).
As for `CNC(=O)c1ccc(-c2cc3onc(-c4ccccc4)c3c(=O)n2C)cc1`, the “activation” value was -19.2% (inactive).
Regarding `CN(Cc1ccccc1)C(=O)c1cccc(N2C(=O)C3CC=CCC3C2=O)c1` (centres undefined), the “activation” value was 1.54% (inactive).
Take `CCOC(=O)N1CCC(NC(=O)C2CCN(S(=O)(=O)c3cccc4cccnc34)CC2)CC1`: the “activation” value is -3.28% (inactive).
The figure for `CC(C)OP(=O)(OC(C)C)C(O)c1ccc(N(C)C)cc1` (centres undefined) is -11.5% (inactive); for `O=C(O)CCCN1C(=O)/C(=C/C=C/c2ccco2)SC1=S` it is -43.4% (inactive).
With `COc1ccc(CCNC(=O)C2CCN(S(=O)(=O)c3ccc(OC)c(OC)c3)CC2)cc1OC`, the “activation” value was 0.769% (inactive).
Turning to `COc1ccc(C(=O)CSc2nc3ncccc3[nH]2)cc1OC`, the “activation” value is -10.8% (inactive).
The figure for `COc1cccc(OCCc2c(C)n[nH]c2C)c1` is -2.46% (inactive); for `CC1CC(C)CN(S(=O)(=O)c2ccc(C(=O)NCCCn3ccnc3)cc2)C1` (centres undefined) it is -32.8% (inactive).
For the compound `O=C1CN(C(=O)NCC(=O)N[C@H](C(=O)O)c2ccccc2)c2ccccc2N1`, the “activation” value is 9.02% (inactive).
With `O=C1NC(=Nc2ccccc2)CS1`, the “activation” value was -1.5% (inactive).
Regarding `Clc1cccc(CN2CCC(Cc3ccccc3)CC2)c1`, the “activation” value is -6.77% (inactive).
The figure for `COc1ccc(NS(=O)(=O)c2ccc(N3CC(O)=C(c4ccccc4)C3=N)cc2)cc1` is -13.9% (inactive); for `CCC(=O)c1ccc2c(c1)OCCO2` it is -15.8% (inactive); for `CC(C)(CO)NC(=O)c1ccc2c(c1)C(=O)c1ccccc1-2` it is -6.01% (inactive).
For `COc1ccc(N(CCC#N)C(=O)/C(C#N)=C\c2cccs2)cc1`, the “activation” value is -12% (inactive).
`CCCCCCCCCn1ccc(=N)cc1`: the “activation” value is -13.1% (inactive).
